The source made the active and inactive calls.
Further: test concentration not given here.

The nature of the first test: JC-1 mitochondrial signal, unstimulated adipocytes – cell-based, JC-1 fluorescence, 3T3-L1 adipocytes, 24 h, 100 nL compound, profiling panel (AID 1168). To be noted: JC-1 mitochondrial fluorescence, higher = more signal, called active from +8 up or from −8 down.
On to `CCCC[C@@H](O)C1=C(COc2ccccc2)C[C@H]2C(=O)N(Cc3ccccc3)C(=O)[C@H]2[C@H]1CO`, for which the z-score was 0.0746 (inactive).
Consider `COC(=O)C1(CC(C)C)C=C2C(=C(c3ccccc3)C(=O)C2C)CN1` (stereo unspecified), for which the z-score was -1.81 (inactive).
For `COc1ccc(CCNC(=O)[C@@]2(c3ccc([N+](=O)[O-])cc3)CC(=O)N(C3CCCCC3)[C@@H]2c2ccc(CO)cc2)cc1`, the z-score was -0.171 (inactive).
Same read-out and setting: the figure for `COCCCNC(=O)[C@@]1(Sc2ccc(C)cc2)CC(=O)N(C2Cc3ccccc3C2)[C@@H]1c1ccc(CO)cc1` is -0.137 (inactive).
The same measure, in the same setting: the figure for `CS(=O)(=O)CCOC(=O)C1=CC(c2ccc(CO)cc2)=CC(C2CC2)N(Cc2sc3ccccc3c2Cl)C=C1C(=O)OCCS(C)(=O)=O` (stereo unspecified) is 0.662 (inactive); for `C=CCOC(=O)[C@@H]1[C@H]2C(=O)O[C@H](c3ccccc3)[C@H](c3ccccc3)N2[C@H](c2ccc(OCCOC(=O)[C@@H]3C[C@@H]4C(=O)N[C@@H](CCCC[N+](C)(C)C)C(=O)N4[C@@H]3c3ccc(O)cc3)cc2)[C@@]12C(=O)Nc1ccc(I)cc12` it is -0.582 (inactive); for `OCCCC1=CC(c2ccc(CN3CCCC3)cc2)N(Cc2cc3c(cc2Br)OCO3)CC1` (stereo unspecified) it is -0.261 (inactive).
As for `CC(c1ccccc1)C(O)C1C=CC2C(=O)N(C)C(=O)C2N1Nc1ccccc1` (stereo unspecified), the z-score was -0.83 (inactive).
`CC(C)N1C(=O)C[C@@](C(=O)O)(c2ccc([N+](=O)[O-])cc2)[C@H]1c1ccc(CO)cc1`: the z-score was 0.546 (inactive).
For the molecule `CCCC#C[Si](O[C@H](CC)c1cn([C@H](C)c2ccccc2)nn1)(C(C)C)C(C)C`, the z-score was 0.698 (inactive).

A further test is described as follows: JC-1 mitochondrial signal, unstimulated myeloma cells – cell-based, JC-1 fluorescence, RPMI8226, 24 h, 100 nL compound, profiling panel (AID 1169). The settings on record: JC-1 mitochondrial potential fluorescence, higher = more signal.
In the case of `CC1CC/C=C\[C@H]2OC34C=CCN(C(C)C)C(=O)[C@H]3N(CCO)C(=O)[C@@H]4C2C(=O)O1` (stereo partly specified), the z-score came to 0.021.
Still for that read-out and setting: as for `C=C(/C(=C/C[C@H](OC(=O)c1ccncc1)c1ccc(CO)o1)c1cnc2ccccc2c1)C(C)C`, the figure is 0.319.
On the same count and under the same terms, as for `Cc1ccc(F)cc1S(=O)(=O)N[C@@H]1CCN(Cc2ccc(Br)cc2)C1`, the figure is -0.645.
As for `CN1C2C=C(CCCO)C(C3C(=O)N(C(N)=O)C(=O)C32)C1C1CC1` (stereo unspecified), the z-score came out at 0.192.
The same measure, in the same setting: the figure for `Cc1ccc(S[C@]2(C(=O)O)CC(=O)N(C3CCCCC3)[C@@H]2c2ccc(CO)cc2I)cc1` is -0.278; for `COCCOC(=O)N1C(=O)[C@@]2(c3cc(C#CC4(O)CCCCCC4)ccc31)[C@H](C(=O)N1CCc3cc(OC)c(OC)cc3C1)[C@H]1C(=O)O[C@H](c3ccccc3)[C@H](c3ccccc3)N1[C@@H]2c1ccc(OCCO)cc1` it is -0.542; for `COC(=O)[C@@]1(Cc2ccc(OC)cc2)[C@H]2c3cc(C(=O)N4CCCC4)n(CCc4c[nH]c5ccc(O)cc45)c3C[C@H]2CN1C(=O)c1ccccc1` it is -0.259.
The same measure, in the same setting: as for `CN(C)C(=O)[C@]1(CCC(=O)OC(C)(C)C)N=C(c2ccc(OCCCO)cc2)O[C@@H]1c1ccccc1CN=[N+]=[N-]`, the figure is 0.124.
Same read-out and setting: the figure for `CCOC(=O)C1=CC[C@@H](c2ccccc2)N(S(=O)(=O)c2ccc(C)cc2)[C@H]1c1ccccc1` is -1.04.
Consider `NC(=O)[C@H]1[C@@H]2C(=O)O[C@@H](c3ccccc3)[C@@H](c3ccccc3)N2[C@@H](c2ccc(OCCO)cc2)[C@]12C(=O)Nc1ccc(C#CCCO)cc12`, for which the z-score is -0.398.
On the same count and under the same terms, the figure for `CCCCCCCCCC(O)C1C=CC2C(=O)N(c3ccccc3)C(=O)C2N1Nc1cc(OC)c(OC)c(OC)c1` (stereo unspecified) is -0.994; for `COc1cc(OC)c(C(O)C2C=CC3C(=O)N(Cc4ccccc4)C(=O)C3N2n2cnnc2)cc1Br` (stereo unspecified) it is -0.345; for `O=C1O[C@@H](c2ccccc2)[C@@H](c2ccccc2)N2[C@@H](c3ccc(OCCO)cc3)[C@]3(C(=O)Nc4ccc(C#CC5=CCCCC5)cc43)[C@@H](C(=O)NC[C@H](O)c3ccccc3)[C@H]12` it is -0.875.
Still for that read-out and setting: as for `CC(C)[Si](C#CCCCC#N)(O[C@H](c1ccccc1)c1cn(Cc2ccccc2)nn1)C(C)C`, the figure is 0.993.
`CC1=C2[C@@H](CCc3ccccc3)OB(O)C[C@@H]2[C@@H]2C(=O)N(C)C(=O)[C@@H]2C1` registered a z-score of -0.519.
For `COc1ccc([Si](C)(C)[C@H]2[C@H](CC(=O)N(CCO)Cc3ccccc3)O[C@@]3(C(=O)N(C)c4c(Br)cc(C)cc43)[C@@H]2C)cc1`, the z-score is -1.07.
Still for that read-out and setting: as for `C=CC[C@@]1(C(=O)NCCCOC)N=C(c2ccc(OCCCO)cc2)O[C@@H]1c1ccccc1N=[N+]=[N-]`, the figure is -0.178; as for `COC(=O)C(CC#Cc1ccc2c(c1)[C@]1(C(=O)N2)[C@H](c2ccc(O)cc2)N2[C@H](c3ccccc3)[C@H](c3ccccc3)OC(=O)[C@H]2[C@@H]1C(=O)NC[C@H](O)c1ccccc1)C(=O)OC`, -0.829.
On the same count and under the same terms, as for `COc1ccc([Si](C)(C)[C@H]2[C@H](CC(=O)N3Cc4ccccc4C[C@H]3CO)O[C@@]3(C(=O)N(Cc4ccc(N5CCOC5=O)cc4)c4ccccc43)[C@@H]2C)cc1`, the figure is -1.04; as for `COC(=O)c1c(CC[C@@H](CO)NC(=O)N[C@@H](C)Cn2cc(-c3ccccn3)nn2)oc(C(C)=O)c1C(=O)OC`, -0.181.
Still for that read-out and setting: the figure for `COCC(=C=CC[C@H](O)c1ccc(OCCO)cc1)CCO` is 0.854; for `N[C@@H](Cc1ccccc1)C(=O)NCc1cn(Cc2ccccc2)nn1` it is 0.556; for `CCOC(=O)C[C@H]1[C@H](OC(=O)Cc2ccc3c(c2)OCO3)[C@@H](NC(=O)c2ccc3ccccc3n2)c2cc(OCCCO)ccc2N1C(=O)c1ccccc1` it is -0.169.
In turn, `CC(CO)N1C(=O)[C@]2(C)C3C(=O)OCCC/C=C\[C@H]3OC23C=CCN(c2ccc(Cl)cc2)C(=O)[C@@H]13` (stereo partly specified) gave a z-score of -0.765.
`CC(=O)NCCCC[C@@H]1NC(=O)[C@@H]2C[C@H](C(=O)NCCCCCN)[C@H](c3ccc(O)cc3)N2C1=O`: the z-score is -0.673.
`COC(=O)[C@@]1(Cc2ccccc2)[C@H]2c3cc(C(=O)N(C)C)n(Cc4ccc(C)o4)c3C[C@H]2CN1C(=O)c1ccccc1` had a z-score of -0.951.
The same measure, in the same setting: the figure for `CCCC[C@@H](O)C1=C(COc2ccccc2)C[C@H]2C(=O)N(Cc3ccccc3)C(=O)[C@H]2[C@H]1CO` is -1.06.
In turn, `COC(=O)C1(CC(C)C)C=C2C(=C(c3ccccc3)C(=O)C2C)CN1` (stereo unspecified) gave a z-score of -0.604.
The same measure, in the same setting: the figure for `COc1ccc(CCNC(=O)[C@@]2(c3ccc([N+](=O)[O-])cc3)CC(=O)N(C3CCCCC3)[C@@H]2c2ccc(CO)cc2)cc1` is 0.562; for `COCCCNC(=O)[C@@]1(Sc2ccc(C)cc2)CC(=O)N(C2Cc3ccccc3C2)[C@@H]1c1ccc(CO)cc1` it is 0.445.
For the molecule `CS(=O)(=O)CCOC(=O)C1=CC(c2ccc(CO)cc2)=CC(C2CC2)N(Cc2sc3ccccc3c2Cl)C=C1C(=O)OCCS(C)(=O)=O` (stereo unspecified), the z-score is -0.943.
Same read-out and setting: as for `C=CCOC(=O)[C@@H]1[C@H]2C(=O)O[C@H](c3ccccc3)[C@H](c3ccccc3)N2[C@H](c2ccc(OCCOC(=O)[C@@H]3C[C@@H]4C(=O)N[C@@H](CCCC[N+](C)(C)C)C(=O)N4[C@@H]3c3ccc(O)cc3)cc2)[C@@]12C(=O)Nc1ccc(I)cc12`, the figure is -0.657; as for `OCCCC1=CC(c2ccc(CN3CCCC3)cc2)N(Cc2cc3c(cc2Br)OCO3)CC1` (stereo unspecified), 0.406.
Same read-out and setting: as for `CC(c1ccccc1)C(O)C1C=CC2C(=O)N(C)C(=O)C2N1Nc1ccccc1` (stereo unspecified), the figure is 0.446; as for `CC(C)N1C(=O)C[C@@](C(=O)O)(c2ccc([N+](=O)[O-])cc2)[C@H]1c1ccc(CO)cc1`, -0.108; as for `CCCC#C[Si](O[C@H](CC)c1cn([C@H](C)c2ccccc2)nn1)(C(C)C)C(C)C`, -0.0539.

These data come from PubChem BioAssay.
